Measured values from the supplement of paper PMC11732987, “Enantioselective OTUD7B fragment discovery through chemoproteomics screening and high-throughput optimisation” (Communications Chemistry, 2025).

Experiments:
Experiment in all cases: log2 ratio of Biotin-Ahx-Ub-VS probe labelling (fragment/DMSO); higher = less target engagement (more negative = stronger competition), active = hit call of the paper (q ≤ 0.05, log2 ratio ≤ -1)
Conditions in all cases: compound concentration: 200 uM; treatment time: 3 h
ALG13 = biological target: T1, ALG13 (UniProt Q9NP73)
T1 sequence (whole entry): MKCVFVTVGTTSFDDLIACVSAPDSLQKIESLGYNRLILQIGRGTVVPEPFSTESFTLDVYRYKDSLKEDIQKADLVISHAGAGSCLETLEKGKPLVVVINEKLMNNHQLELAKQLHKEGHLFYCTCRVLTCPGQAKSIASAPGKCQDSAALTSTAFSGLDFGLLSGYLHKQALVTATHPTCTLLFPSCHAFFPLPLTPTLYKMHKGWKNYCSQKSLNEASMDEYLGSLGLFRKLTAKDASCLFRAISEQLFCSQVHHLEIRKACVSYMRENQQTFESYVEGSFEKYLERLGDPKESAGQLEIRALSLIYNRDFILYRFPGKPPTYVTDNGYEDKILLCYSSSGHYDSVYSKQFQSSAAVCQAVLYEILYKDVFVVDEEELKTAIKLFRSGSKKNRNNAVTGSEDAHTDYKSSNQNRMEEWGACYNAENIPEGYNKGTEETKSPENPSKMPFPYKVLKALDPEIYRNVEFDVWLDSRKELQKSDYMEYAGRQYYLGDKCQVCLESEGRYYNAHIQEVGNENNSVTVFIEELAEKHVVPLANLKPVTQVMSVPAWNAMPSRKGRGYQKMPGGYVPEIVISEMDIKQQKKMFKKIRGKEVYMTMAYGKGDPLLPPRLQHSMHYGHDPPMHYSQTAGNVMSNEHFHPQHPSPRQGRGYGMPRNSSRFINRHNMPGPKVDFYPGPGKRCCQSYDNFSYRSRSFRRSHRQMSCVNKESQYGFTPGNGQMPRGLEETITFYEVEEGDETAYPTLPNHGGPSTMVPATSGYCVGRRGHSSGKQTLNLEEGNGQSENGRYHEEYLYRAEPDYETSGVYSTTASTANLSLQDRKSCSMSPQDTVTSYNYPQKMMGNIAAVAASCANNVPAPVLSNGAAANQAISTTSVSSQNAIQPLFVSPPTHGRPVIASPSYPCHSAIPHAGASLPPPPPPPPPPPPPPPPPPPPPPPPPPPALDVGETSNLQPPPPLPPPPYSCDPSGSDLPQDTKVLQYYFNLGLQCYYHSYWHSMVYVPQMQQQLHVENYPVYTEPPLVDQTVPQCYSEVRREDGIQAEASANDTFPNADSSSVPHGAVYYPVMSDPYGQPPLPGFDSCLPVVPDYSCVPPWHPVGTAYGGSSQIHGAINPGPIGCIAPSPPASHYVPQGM
Method in brief: (§1)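 Labelling with Biotin-Ahx-Ub-VS (0.5 µM final, 1 h) followed a 3 h triplicate treatment of HEK293T lysate (495 µg per sample, Tris/CHAPS/IGEPAL buffer with protease inhibitors) with fragment at 200 µM or vehicle. Labelled DUBs were NeutrAvidin-enriched, digested with LysC and trypsin, and run by diaPASEF LC-MS/MS. The values, average log2 fragment/vehicle ratios by unpaired t-test, come from global-median-normalised Spectronaut label-free quantities. Proteins with ≥2 unique peptides were used.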

ATXN3 = ATXN3 (UniProt P54252)
Method in brief: as §1

BAP1 = biological target: T2, BAP1 (UniProt Q92560)
T2 sequence (whole entry): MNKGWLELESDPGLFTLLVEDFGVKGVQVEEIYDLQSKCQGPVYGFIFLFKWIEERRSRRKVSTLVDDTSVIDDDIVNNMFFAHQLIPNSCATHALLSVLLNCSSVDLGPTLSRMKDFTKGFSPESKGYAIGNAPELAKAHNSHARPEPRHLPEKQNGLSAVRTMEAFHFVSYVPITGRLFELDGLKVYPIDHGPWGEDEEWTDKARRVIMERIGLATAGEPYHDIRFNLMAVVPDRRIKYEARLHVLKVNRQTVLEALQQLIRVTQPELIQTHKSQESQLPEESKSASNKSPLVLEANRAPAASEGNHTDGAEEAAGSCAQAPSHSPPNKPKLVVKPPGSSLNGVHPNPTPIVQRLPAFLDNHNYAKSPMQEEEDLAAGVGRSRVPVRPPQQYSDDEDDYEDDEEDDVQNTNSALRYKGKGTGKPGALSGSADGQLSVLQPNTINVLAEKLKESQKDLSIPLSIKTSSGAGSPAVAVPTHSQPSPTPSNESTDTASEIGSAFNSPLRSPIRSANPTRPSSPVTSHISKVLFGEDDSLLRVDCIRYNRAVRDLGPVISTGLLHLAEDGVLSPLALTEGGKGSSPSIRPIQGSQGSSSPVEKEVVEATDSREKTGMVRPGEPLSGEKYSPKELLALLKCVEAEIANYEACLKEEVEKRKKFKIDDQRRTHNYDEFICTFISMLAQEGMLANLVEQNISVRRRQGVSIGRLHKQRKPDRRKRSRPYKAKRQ
Method in brief: as §1

EIF3F = EIF3F (UniProt O00303)
Method in brief: as §1

EIF3H = EIF3H (UniProt O15372)
Method in brief: as §1

FAM105A = biological target: T3, FAM105A (UniProt Q9NUU6)
T3 sequence (whole entry): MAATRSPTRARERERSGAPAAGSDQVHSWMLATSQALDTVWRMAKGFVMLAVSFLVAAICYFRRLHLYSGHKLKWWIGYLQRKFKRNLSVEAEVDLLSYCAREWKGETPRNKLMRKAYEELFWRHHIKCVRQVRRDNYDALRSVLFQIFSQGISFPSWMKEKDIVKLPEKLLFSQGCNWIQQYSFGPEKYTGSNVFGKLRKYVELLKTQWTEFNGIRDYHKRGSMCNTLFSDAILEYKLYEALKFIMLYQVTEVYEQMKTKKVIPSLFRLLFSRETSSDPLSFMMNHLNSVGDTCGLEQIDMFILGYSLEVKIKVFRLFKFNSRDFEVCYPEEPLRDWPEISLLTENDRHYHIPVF
Method in brief: as §1

OTUB1 = OTUB1 (UniProt Q96FW1)
Method in brief: as §1

OTUD4 = biological target: T4, OTUD4 (UniProt Q01804)
T4 sequence (whole entry): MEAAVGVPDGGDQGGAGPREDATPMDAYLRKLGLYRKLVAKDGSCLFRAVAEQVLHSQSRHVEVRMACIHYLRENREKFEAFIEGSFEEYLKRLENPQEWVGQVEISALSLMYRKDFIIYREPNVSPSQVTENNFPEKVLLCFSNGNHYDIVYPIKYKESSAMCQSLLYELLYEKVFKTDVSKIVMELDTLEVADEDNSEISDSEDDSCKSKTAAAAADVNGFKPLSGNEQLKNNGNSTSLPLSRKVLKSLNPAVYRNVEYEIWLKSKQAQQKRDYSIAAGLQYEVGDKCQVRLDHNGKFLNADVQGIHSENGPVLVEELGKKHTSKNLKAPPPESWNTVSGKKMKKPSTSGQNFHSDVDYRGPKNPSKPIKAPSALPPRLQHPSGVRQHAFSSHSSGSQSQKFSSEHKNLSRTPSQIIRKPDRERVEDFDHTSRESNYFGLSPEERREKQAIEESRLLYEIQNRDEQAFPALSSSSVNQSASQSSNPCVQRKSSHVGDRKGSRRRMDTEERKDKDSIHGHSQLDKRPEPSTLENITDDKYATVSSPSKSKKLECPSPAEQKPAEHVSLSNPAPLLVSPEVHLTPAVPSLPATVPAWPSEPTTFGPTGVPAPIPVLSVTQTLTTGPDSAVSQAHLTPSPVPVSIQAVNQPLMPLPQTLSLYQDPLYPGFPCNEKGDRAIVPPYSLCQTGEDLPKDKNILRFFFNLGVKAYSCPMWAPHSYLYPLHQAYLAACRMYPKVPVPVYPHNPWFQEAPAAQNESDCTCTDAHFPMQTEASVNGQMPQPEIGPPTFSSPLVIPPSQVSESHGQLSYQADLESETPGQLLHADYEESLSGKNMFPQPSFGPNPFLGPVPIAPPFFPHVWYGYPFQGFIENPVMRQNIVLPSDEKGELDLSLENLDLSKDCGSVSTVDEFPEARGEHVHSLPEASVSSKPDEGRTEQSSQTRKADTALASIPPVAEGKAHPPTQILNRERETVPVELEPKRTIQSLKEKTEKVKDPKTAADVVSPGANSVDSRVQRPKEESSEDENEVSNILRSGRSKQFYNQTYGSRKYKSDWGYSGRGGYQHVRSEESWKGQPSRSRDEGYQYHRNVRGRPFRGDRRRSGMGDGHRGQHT
Method in brief: as §1

OTUD5 = biological target: T5, OTUD5 (UniProt Q96G74)
T5 sequence (whole entry): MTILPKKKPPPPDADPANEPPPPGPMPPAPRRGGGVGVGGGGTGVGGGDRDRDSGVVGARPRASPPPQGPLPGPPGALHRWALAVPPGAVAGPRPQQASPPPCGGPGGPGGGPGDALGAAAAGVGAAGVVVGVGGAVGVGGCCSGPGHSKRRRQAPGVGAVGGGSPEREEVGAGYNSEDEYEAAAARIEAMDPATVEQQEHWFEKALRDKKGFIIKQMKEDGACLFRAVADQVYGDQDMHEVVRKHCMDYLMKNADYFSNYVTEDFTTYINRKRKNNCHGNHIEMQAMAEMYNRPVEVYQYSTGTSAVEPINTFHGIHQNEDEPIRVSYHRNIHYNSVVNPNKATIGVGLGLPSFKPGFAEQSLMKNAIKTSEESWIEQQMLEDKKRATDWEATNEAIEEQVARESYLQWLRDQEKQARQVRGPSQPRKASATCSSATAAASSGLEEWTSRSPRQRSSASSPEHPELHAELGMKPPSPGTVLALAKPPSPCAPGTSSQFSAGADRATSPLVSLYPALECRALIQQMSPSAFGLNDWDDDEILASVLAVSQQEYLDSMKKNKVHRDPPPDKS
Method in brief: as §1

Measured: log2 ratio of Biotin-Ahx-Ub-VS probe labelling

Sequence of OTUB1 (Q96FW1 whole entry): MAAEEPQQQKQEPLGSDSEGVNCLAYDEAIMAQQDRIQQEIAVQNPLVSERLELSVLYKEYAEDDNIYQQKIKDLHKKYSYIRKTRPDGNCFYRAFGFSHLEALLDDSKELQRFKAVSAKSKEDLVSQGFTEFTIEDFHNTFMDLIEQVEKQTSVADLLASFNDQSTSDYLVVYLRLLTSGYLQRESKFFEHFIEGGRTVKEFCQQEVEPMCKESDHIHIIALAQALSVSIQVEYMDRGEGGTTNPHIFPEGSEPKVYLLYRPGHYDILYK
Sequence of EIF3H (O15372 whole entry): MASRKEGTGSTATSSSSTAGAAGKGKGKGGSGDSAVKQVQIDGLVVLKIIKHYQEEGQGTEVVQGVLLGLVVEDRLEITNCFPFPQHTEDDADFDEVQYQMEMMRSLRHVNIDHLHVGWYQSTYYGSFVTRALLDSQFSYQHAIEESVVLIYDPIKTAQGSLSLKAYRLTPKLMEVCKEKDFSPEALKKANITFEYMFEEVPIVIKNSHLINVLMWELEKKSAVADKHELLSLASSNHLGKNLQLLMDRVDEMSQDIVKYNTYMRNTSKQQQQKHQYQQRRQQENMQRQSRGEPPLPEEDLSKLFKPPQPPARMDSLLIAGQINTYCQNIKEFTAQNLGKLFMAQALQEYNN
Sequence of ATXN3 (P54252 whole entry): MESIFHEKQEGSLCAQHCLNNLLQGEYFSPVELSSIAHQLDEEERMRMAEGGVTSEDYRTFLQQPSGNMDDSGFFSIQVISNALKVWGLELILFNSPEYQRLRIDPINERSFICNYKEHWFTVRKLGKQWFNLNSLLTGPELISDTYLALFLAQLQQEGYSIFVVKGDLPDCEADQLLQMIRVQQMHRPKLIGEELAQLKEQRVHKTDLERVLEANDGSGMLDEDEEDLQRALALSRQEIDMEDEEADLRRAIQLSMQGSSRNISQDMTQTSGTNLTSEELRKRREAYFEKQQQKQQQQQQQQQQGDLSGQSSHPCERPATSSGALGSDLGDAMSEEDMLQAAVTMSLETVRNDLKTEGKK
Sequence of EIF3F (O00303 whole entry): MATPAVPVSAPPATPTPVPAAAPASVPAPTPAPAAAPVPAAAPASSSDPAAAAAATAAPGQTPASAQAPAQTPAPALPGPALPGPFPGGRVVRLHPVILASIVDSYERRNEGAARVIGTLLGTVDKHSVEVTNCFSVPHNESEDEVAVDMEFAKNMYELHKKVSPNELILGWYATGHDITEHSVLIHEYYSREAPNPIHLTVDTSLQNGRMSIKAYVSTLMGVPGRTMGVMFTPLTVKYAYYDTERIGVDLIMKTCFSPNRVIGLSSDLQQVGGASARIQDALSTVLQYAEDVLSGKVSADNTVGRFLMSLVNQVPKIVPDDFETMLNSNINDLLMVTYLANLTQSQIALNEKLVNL

O=C(CCl)NCCC1COCCO1 (centres undefined)
active: BAP1 -1.01
inactive: ALG13 -0.267 | ATXN3 -0.282 | EIF3F -0.44 | EIF3H 0.24 | FAM105A -0.278 | OTUB1 -0.233 | OTUD4 -0.214 | OTUD5 -0.165
